# Shiga inhibitor: Shiga toxin inhibition | Vero cells, Shiga toxin protein synthesis inhibition reporter | inhibition, % at 38.7 µM | 9.2% of 290,000 active | AID 2315; in the data active = inhibition mostly above about 28%, no sharp cut-off; inactive = mostly below about 43%; note: 0% is about no effect
# HCMV inh: blocks human cytomegalovirus replication; HFF cells, HCMV-luciferase reporter, 72 h; active compounds read low; activity change, negative = inhibition, % at 57.5 µM; 4.5% of 410,000 active; in the data active = activity change below about -60%; inconclusive = no clear call, values can overlap the other calls; inactive = above about -39%; note: % is set by controls: 0 for no effect and ±100 for the full control effect
#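 Two compound doses tested in HFFs infected with HCMV-luciferase, MOI 1 PFU/cell, 72 h at 37C. Lysate luminescence read with OneGlo; data normalized against buffer-only and 10uM Salinomycin inhibitor controls.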
# CHX counter: affects cycloheximide protein synthesis inhibition readout, counter-screen. cell reporter, cycloheximide protein synthesis inhibition counterscreen. max response, %. 12% of 300,000 active. AID 2314; in the data active = max response mostly above about 13%, no sharp cut-off; inactive = mostly below about 14%; note: read at 38.3 µM for the half of the compounds with a filed dose; 0% is about no effect
# Pf growth 48h: inhibits P. falciparum growth in the first generation, 48 h; P. falciparum luciferase growth in erythrocytes, 48 h; 5.9% of 310,000 active; Potency, µM (highest dose often 28.7 µM), for inactives: top-dose activity change, negative = inhibition, hits mostly inhibitors; note: potency is the fitted concentration of half-maximal effect; % is set by controls: 0 for no effect and ±100 for the full control effect
#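 Read-out is firefly luciferase luminescence from an integrated reporter in P. falciparum, so falling signal marks reduced parasite growth. Infected erythrocytes were at 2% hematocrit and 0.1% parasitemia (final) in Albumax-supplemented RPMI 1640.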
# Pf growth 96h: P. falciparum growth inhibition at 96 hours; P. falciparum luciferase reporter growth, 96 h; Potency, µM (doses to about 28.7 µM), inactives show at the highest dose activity change, negative = inhibition, actives largely listed as inhibitors; 6.9% of 320,000 active; note: potency is the fitted concentration of half-maximal effect; % is set by controls: 0 for no effect and ±100 for the full control effect
#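 Two-generation exposure (96 h) targets delayed-death phenotype. Reporter parasites carrying integrated firefly luciferase, in red cells at 2% hematocrit and 0.05% parasitemia final, kept at 37 C, 5% CO2; luminescence loss indicates inhibition.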
# Numbers without * were called inactive; ? = inconclusive; / = no result shown; + = active, no number; ! = not confirmed by another sample; [ ] = another dose, or the depositor's remark. Compounds with a hit are over-represented: about 20% of the library has one in this group of screens. Unless noted, calls come from the whole dose curve; as a rule, active = well fitted inhibition curve with a large enough effect; inconclusive = small, poorly fitted or top-dose-only effect, or another doubt; inactive = no such curve, though single readings can be large or run the other way.
SMILES,Shiga inhibitor,HCMV inh,CHX counter,Pf growth 48h,Pf growth 96h
Cc1ccc(NC(=O)c2cc3cc(OC(F)(F)F)ccc3[nH]2)cc1,5,-24,6,?,?
CC(/C=N/NC(=O)c1ccco1)=C\c1ccccc1,89*,5,24*,54%,42%
Cc1ccccc1-n1nc(C)c2cc(C(=O)N3CCN(S(=O)(=O)c4ccc(Cl)cc4)CC3)sc21,-4,-7,-3,5.2µM*,1.9µM*
COc1ccc(CNc2n[nH]c(-c3ccco3)n2)cc1OC,/,60,/,/,/
O=C(CSc1nnc(COc2ccccc2)n1-c1ccccc1)c1ccccc1,16,-23,-3,11%,?
Oc1cccc2nc3ccccc3nc12,44,6,21*,?,12µM*
CN(Cc1cn(C)c2ccccc12)C(=S)Nc1cc(F)cc(F)c1,-5,-2,-3,12µM*,-11%
Cc1cccc(Nc2c3c(nc4ccccc24)CCC3)c1,-6,-34,-2,12µM*,?
COc1cccc(C2C(C(C)=O)=C(O)C(=O)N2CCNCCO)c1 (stereo not drawn),-20,/,-1,16%,?
Cc1cc2c(cc1S(=O)(=O)N1CC(C)CC(C)C1)OCC(=O)N2 (stereo not drawn),12,-1,0,-13%,-19%
C=CCNc1nc(-c2c(C)nc3sccn23)cs1,50*,29,25*,-8%,5%
C=CCn1c(SCC(=O)NCCOC)nnc1-c1cc2c(s1)CCC(CC)C2 (stereo not drawn),-70,-17,15*,-16%,-22%
CN1C(=O)CSC1=Nc1cccc(Cl)c1,-3,3,-1,14%,0%
COc1cc(/C=N/Nc2cccc3cccnc23)cc(OC)c1O,69*,7,34*,?,7%
CCCCCCCCNC1=CC(=O)CC(C)(C)C1,28,9,2,?,?
Cc1cccc(NS(=O)(=O)c2cc3c(cc2C)n(C)c(=O)c(=O)n3C)c1,-8,-29,2,?,13µM*
CCOC(=O)c1sc(NCC2CCCO2)nc1C (stereo not drawn),10,-7,+,38%,?
Cc1ccc(OC(C)C(=O)N2CCN(CCc3ccncc3)CC2)cc1C (stereo not drawn),/,9,/,/,/
COc1ccc2nc3c(cc2c1)c(NC(=O)CC(C)C)nn3CC(C)C,-4,-37,-1,5.2µM*,?
Cc1ccc(CS(=O)(=O)c2ncc(Cl)c(C(=O)Nc3ccc(OC(F)F)cc3)n2)cc1,27,-111*,17*,31%,5%
Cc1sc2nc(SCC(=O)N3CCOCC3)[nH]c(=O)c2c1-c1ccccc1,-2,-14,-5,7%,?
CC[C@H](C)[C@H](NC(=O)[C@@H]1CCCN1C(=O)[C@H](Cc1cnc[nH]1)NC(=O)[C@H](CCCCNC(=O)[C@H](CCCN=C(N)N)NC(=O)OCc1ccccc1)NC(=O)[C@H](Cc1ccc(O)cc1)NC(=O)c1cccnc1)C(=O)O,-4,/,-1,/,/
CC(=O)NC(c1cccs1)c1cc(Cl)c2ccccc2c1O (stereo not drawn),/,-15,/,-1%,?
COc1ccc(CCNc2cc(C)nc3c(-c4ccccc4)c(C)nn23)cc1OC,-2,-18,-2,?,?
CCN1CCN(Cc2ccc(NC(=O)c3ccc(C)c(NC(=O)c4cccc(-c5cn[nH]c(=O)c5)c4)c3)cc2C(F)(F)F)CC1,-1,/,-1,1.7µM*,1.5µM*
SMILES,Shiga inhibitor,HCMV inh,CHX counter,Pf growth 48h,Pf growth 96h
COc1ccc(N2CCN(C(=O)Cn3nnc(-c4cccs4)n3)CC2)cc1,-24,?,2,-2%,?
CC(C)CCn1c(NCCc2ccccc2)nc2c1c(=O)n(C)c(=O)n2C,3,-24,-7,?,?
O=C(Nc1nc(-c2ccccc2)cs1)c1ccc(Br)o1,107*,-11,32*,1%,/
Cc1ccc(/C=N/n2c(C)nc3ccccc3c2=O)o1,1,15,5,0%,38%
CCCCNc1c(-c2cccc(-c3cc(C(C)=O)cs3)c2)nc2ccc(C)cn12,/,191,/,?,?
Cc1cccc(Nc2nc3ccccc3s2)c1C,100*,-10,49*,240%,111%
CC1(C)CC(=O)C2=C(C1)Nc1ccccc1N=C2,85*,/,50*,136%,?
CCOc1ccc(CNC(=O)c2cnc(SC)nc2C)cc1,/,-19,/,/,/
O=C(NCCCN1CCCC1)c1cc(Sc2ccc(F)cc2)nc2ccccc12,-32,-39,-3,?,38%
Cc1nc(Cl)sc1C(=O)Nc1cccc(C(F)(F)F)c1,/,-3,/,/,/
COc1ccc(S(=O)(=O)N2CCN(C(=S)NC3CCCCC3)CC2)cc1,5,3,0,0.93µM*,6%
CC(Sc1nc2ncc(Cl)cc2[nH]1)C(=O)Nc1ccc(C(N)=O)cc1 (stereo not drawn),/,-6,/,?,-25%
O=C(NCCc1ccccn1)c1ccc(NS(=O)(=O)c2ccc(F)cc2)cc1,-10,-40,9,-1%,-5%
CNc1nc2cc([N+](=O)[O-])c([N+](=O)[O-])cc2nc1NC,-24,-86*,16,?,-22%
O=C1CN(C(=O)CSc2nc(-c3ccccc3)cs2)c2ccccc2N1,8,-61*,-1,-19%,?
CCC(C(=O)NC1CCCC1)N(C(=O)Cn1nnc(-c2ccc(C)o2)n1)c1ccc(F)cc1 (stereo not drawn),-5,-18,-1,-2%,12µM*
COc1ccc(S(=O)(=O)N(C)C)cc1NCC(=O)Nc1cccc(C#N)c1,24,-33,-3,?,12µM*
O=C1c2ccccc2[C@@H]2Cc3csc[n+]3[C@H]12,/,4,/,/,/
COC(=O)c1sccc1NC(=O)CC1NCCNC1=O (stereo not drawn),20,60,-1,13%,20%
CCOC(=O)c1c(NC(=O)C(Sc2ccccc2)c2ccccc2)sc(C(=O)N(C)C)c1C (stereo not drawn),-7,-8,1,3.3µM*,?
CCOc1cc(/C=C(\C#N)C(=O)Nc2ccc(C)cc2)ccc1OCc1cc(=O)n2nc(CC)sc2n1,/,4,/,/,/
C/C(=N\Nc1nc2c(s1)CCCC2)c1ccccc1,143*,95,43*,?,/
CCOC(=O)C1=C(c2ccccc2)NC(=S)NC1C (stereo not drawn),19,12,-3,?,7%
Cc1cc(C)n2nc(SCC(=O)N3CCCCC3C)nc2n1 (stereo not drawn),/,35,/,/,/
Cc1ccc(C(=O)C(C)Oc2cccc(NC(=O)c3ccco3)c2)cc1 (stereo not drawn),2,-29,10,2.9µM*,-2%
NNC(=O)c1ccc(OCC2CC(c3ccc(Cl)cc3)=NO2)cc1 (stereo not drawn),40*,-95*,22*,8.3µM*,?
O=S1(=O)NC[C@]23C[C@H](c4ccc(F)cc4)[C@@H](C[C@@H]21)O3,5,-102*,-4,-4%,?
CCc1cc2c(nc1CC)CCCN2S(=O)(=O)c1ccc(C#N)cc1,/,24,/,/,/
Cc1ccc(C(=O)N(C)Cc2ccc(N3CCOCC3)cc2)cc1S(=O)(=O)NCc1ccccc1,/,-4,/,10µM*,?

# Screens from PubChem.
